Measurements as given in the supplement of paper PMC12636033.
± gives the standard deviation of the averaged measurements. The full ranking holds about 33,000 sequences; the median of “E-score (rank enrichment, -0.5 to 0.5)” is about -0.0068, and the highest 2% start at about 0.24. This excerpt belongs to a sample that is enriched for the highest values.

Tested on: muMax20 (Max(13-93) K31hArg/K57hArg, M65Nle)
Test: PBM 8-mer E-score (E-score (rank enrichment, -0.5 to 0.5)); higher = stronger preferential binding
Description: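 Protein binding microarray (universal PBM chip covering all 10-mers in fixed probe flanks) with chemically synthesized human Max(13-93) bHLH-LZ analogs (not full-length Max) bearing noncanonical residues (hArg, Tha, Aib, Nle at 65) and aromatic Cys staples. Read-out per 8-mer (and its reverse complement): E-score (rank-based enrichment, -0.5 to 0.5) and Z-score of median probe intensity.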

Point of comparison: AATATGTA, “PBM 8-mer E-score” value 0.124 ± 0.0062. Against it:
- AGAAACCC — lower, 0.0541 ± 0.034
- AGTAGCTC — lower, -0.0686 ± 0.0062
- CCTGTCGC — lower, -0.224 ± 0.021
- GATCTATA — lower, -0.0926 ± 0.0098
- CATATAGG — higher, 0.147 ± 0.0067
- AATCTATA — within error, 0.143 ± 0.05
- CATATATC — within error, 0.171 ± 0.05
- CATATATG — higher, 0.259 ± 0.017
- GATATGTA — within error, 0.103 ± 0.057
- CATATGTA — higher, 0.257 ± 0.061
- CATCTATA — higher, 0.278 ± 0.013
- TATATATA — higher, 0.228 ± 0.091
- CATATATA — higher, 0.271 ± 0.095
- AATATATG — within error, 0.208 ± 0.089
- AAACGAGT — lower, 0.044 ± 0.013
- AGTGTGAT — within error, 0.125 ± 0.043
- CGTATAGA — within error, 0.0652 ± 0.077
- AAGGTTAT — lower, -0.0312 ± 0.054
- CACGGTTA — lower, 0.00552 ± 0.11
- TCGGAACA — lower, -0.0705 ± 0.069
- CAGTGGCC — lower, -0.25 ± 0.067
- CAGAGCCA — lower, -0.17 ± 0.01
- AGCTGGGC — lower, -0.0998 ± 0.075
- ACCACAGG — lower, -0.113 ± 0.031
- GCACTTGA — lower, -0.0604 ± 0.011
- TGCTCGAA — lower, 0.069 ± 0.0081
- ACCCAGTG — lower, -0.0911 ± 0.074
- AATATGGA — higher, 0.156 ± 0.017
- AATATGGT — lower, 0.095 ± 0.017
- AATATGTG — higher, 0.28 ± 0.094
- AATATGGC — higher, 0.24 ± 0.07
- ACTATGTG — within error, 0.109 ± 0.069
- AATATGTC — lower, 0.0382 ± 0.013
- CAGTTAGG — within error, 0.0928 ± 0.049
- GATGCTAA — lower, -0.0557 ± 0.067
- GCGTCGAC — lower, -0.038 ± 0.027
- CATAAGAG — lower, 0.0912 ± 0.02
- GATGCTGC — lower, -0.0878 ± 0.08
- CGCCCTGA — lower, -0.0272 ± 0.05
- ATAATCGG — within error, 0.137 ± 0.011
- CTAAAGTC — lower, -0.208 ± 0.11
- CTAAAGTA — lower, 0.00517 ± 0.053
- ATAAAGTA — higher, 0.228 ± 0.048
- GTAAAGTA — higher, 0.284 ± 0.074
- ATAAAGTC — higher, 0.239 ± 0.082
- ATAAAGTG — within error, 0.0933 ± 0.062
- AAAATGGG — lower, -0.088 ± 0.024
- AAAATGGA — higher, 0.298 ± 0.036
- CAAATGGA — lower, -0.0819 ± 0.12
- AGGCTATG — lower, -0.0609 ± 0.077
- ATTCAGCA — within error, 0.076 ± 0.071
- AAATCAAT — higher, 0.192 ± 0.01
- AAATCAAG — within error, 0.141 ± 0.028
- TAATCGTA — higher, 0.162 ± 0.0019
- AAATCGTA — higher, 0.248 ± 0.024
- CAATCGTA — higher, 0.18 ± 0.038
- AAATCAAA — higher, 0.2624 ± 0.00016
- ATGTGTCC — lower, 0.0398 ± 0.026
- TGAGAACA — within error, 0.115 ± 0.095
- ACAACGAC — lower, 0.0368 ± 0.017
- GTATGAGA — within error, 0.161 ± 0.072
- GGATGATA — lower, 0.0453 ± 0.067
- CTATGATA — lower, -0.0149 ± 0.015
- CCATGATA — within error, 0.0877 ± 0.047
- GCATGATA — higher, 0.249 ± 0.015
- ACATGATA — higher, 0.197 ± 0.045
- ATATGATG — higher, 0.193 ± 0.013
- GTATGATA — higher, 0.323 ± 0.069
- ATATGATA — higher, 0.273 ± 0.081
- ACGGTGCG — lower, -0.17 ± 0.023
- CTACTTAA — lower, 0.09273 ± 0.00059
- CGAGTGTC — lower, -0.179 ± 0.053
- CTTTGATC — lower, -0.09609 ± 0.0009
- AAGAGACC — lower, 0.0547 ± 0.019
- CCGAGTAA — lower, -0.0803 ± 0.014
- GAACGGAA — lower, -0.0438 ± 0.095
- ATTAATAG — higher, 0.255 ± 0.09
- ATTAATAA — higher, 0.274 ± 0.0099
- ACTAATAC — within error, 0.158 ± 0.089
- ATTAATCG — within error, 0.0839 ± 0.061
- ATGAATAG — within error, 0.172 ± 0.08
- GTTAATAA — higher, 0.227 ± 0.066
- CTTAATAC — higher, 0.214 ± 0.041
- ATGAATAC — higher, 0.248 ± 0.057
- CTTAATAA — lower, 0.0902 ± 0.011
- ATTAATAC — higher, 0.266 ± 0.021
- ATTAATGG — lower, 0.0317 ± 0.074
- CTGAATAC — lower, -0.0332 ± 0.1
- AGATTGCT — lower, -0.0246 ± 0.009
- GGATAGAA — within error, 0.123 ± 0.013
- AACTCCCG — lower, -0.034 ± 0.042
- GGAATCGA — lower, -0.191 ± 0.065
- GCGACTAC — lower, -0.0421 ± 0.049
- ACAAACCC — within error, 0.11 ± 0.054
- GGGTGGTA — lower, -0.00184 ± 0.074
- ACTAGAGG — within error, 0.113 ± 0.047
- ACATGCAT — higher, 0.294 ± 0.053
- ACATGCGC — higher, 0.17 ± 0.0097
- GCATGCAA — within error, 0.147 ± 0.034
- ACATGCGG — lower, 0.00547 ± 0.099
- ACATGCGT — within error, 0.243 ± 0.13
- ACATGCAC — higher, 0.185 ± 0.034
- ACATGCAG — within error, 0.032 ± 0.14
- ACATGCAA — within error, 0.16 ± 0.046
- TCATGCAA — higher, 0.277 ± 0.021
- ATTTCACC — lower, 0.0208 ± 0.092
- ATTGTGGA — within error, 0.0503 ± 0.16
- AGATATAT — higher, 0.176 ± 0.023
- ATCGTACA — within error, 0.159 ± 0.048
- CTCGTACA — within error, 0.041 ± 0.08
- GTCGTACA — within error, 0.242 ± 0.13
- ACGTGAAT — higher, 0.235 ± 0.083
- CTTCTCAA — lower, 0.0152 ± 0.1
- AGCCAGCC — lower, -0.293 ± 0.06
- CCTAAGAA — within error, 0.099 ± 0.038
- ATGCTCAA — lower, 0.0249 ± 0.035
- CGCCGTGA — lower, -0.131 ± 0.031
- CAATAATG — within error, 0.117 ± 0.023
- CAATAACA — higher, 0.26 ± 0.066
- GAATAACA — within error, 0.175 ± 0.11
- CAATAATA — higher, 0.304 ± 0.0083
- AAATAATT — higher, 0.242 ± 0.046
- TAATAACA — the same, 0.124 ± 0.0069
- AAATAATA — higher, 0.232 ± 0.013
- AAATAATC — lower, 0.0578 ± 0.046
- CAATAATC — within error, 0.0932 ± 0.028
- ATTTACCC — lower, 0.0541 ± 0.029
- CGTCTGGA — lower, -0.178 ± 0.11
- GCCTGTTA — within error, 0.0517 ± 0.1
- AGCACCCG — lower, -0.159 ± 0.024
- CGGCCAAA — lower, -0.227 ± 0.024
- CGCTGATA — lower, -0.0375 ± 0.12
- GAATAAAA — lower, 0.0698 ± 0.033
- AAATAAAT — within error, 0.156 ± 0.054
- AAATAAAA — higher, 0.252 ± 0.023
- AAAATAAA — within error, 0.116 ± 0.064
- TAATAAAA — higher, 0.246 ± 0.0097
- CAATAAAA — higher, 0.197 ± 0.038
- AAGCGTCC — lower, -0.0322 ± 0.057
- ACCTAGAT — lower, -0.0454 ± 0.032
- TGGGAAAA — lower, 0.0021 ± 0.034
- CTTTTTTC — within error, 0.127 ± 0.031
- ATTCGCTA — within error, 0.0997 ± 0.028
- CATCCATC — lower, 0.0727 ± 0.029
- GGGGTACC — lower, -0.196 ± 0.038
- GCATATAA — within error, 0.113 ± 0.027
- CTATTATA — within error, 0.0941 ± 0.095
- GTATTACA — higher, 0.3133 ± 0.0018
- ATATTACC — higher, 0.244 ± 0.0062
- AAATTATA — within error, 0.173 ± 0.054
- CTATTACC — within error, 0.0779 ± 0.076
- CTATTACA — higher, 0.171 ± 0.028
- ACATTATA — higher, 0.21 ± 0.031
- AAATTATT — higher, 0.2538 ± 0.0012
- GCATTACA — within error, 0.142 ± 0.017
- AAATTATG — higher, 0.211 ± 0.015
- ATATTATA — higher, 0.308 ± 0.012
- ATATTACA — within error, 0.137 ± 0.011
- CCCTTTCG — lower, -0.143 ± 0.066
- AGAACTAC — within error, 0.126 ± 0.015
- CAGTGGGA — lower, -0.0398 ± 0.11
- CGAACAGA — lower, -0.107 ± 0.056
- AGCCTATC — lower, 0.0159 ± 0.029
- AACTTCTC — lower, -0.0128 ± 0.016
- CAGAGTTA — lower, -0.06527 ± 0.00021
- AGATTATG — lower, 0.00982 ± 0.022
- CTATTAGA — lower, -0.0357 ± 0.074
- GTATTAAA — within error, 0.178 ± 0.049
- ATATTATG — higher, 0.276 ± 0.015
- GCATTATA — within error, 0.129 ± 0.031
- ATATTAGA — higher, 0.302 ± 0.026
- ATATTATC — within error, 0.0756 ± 0.14
- GTATTAGA — higher, 0.213 ± 0.0064
- GTATTATA — higher, 0.256 ± 0.063
